H9c2 protect: myocardial damage modulation in H9c2 cells; H9c2 cardiomyocytes, H2O2 injury protection, ATPLite, 2 h; protection from H2O2 cell death, % at 20 µM; 0.63% of 360,000 active; AID 588492;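 active means compounds giving at least 50% protection of heart cells from peroxide-induced death in the single-dose screen, raw or plate-pattern-corrected value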
SUMO HTRF inh: SUMOylation inhibition. P63279. HTRF SUMOylation assay, SAE1/SAE2 + UBC9, in vitro. inhibition, % at 35 µM. 0.36% of 290,000 active. AID 2006; in the data active means inhibition above about 50%, passing the limit was not always enough
ALR H2O2 inh: human ALR oxidase inhibition via reduced H2O2; purified ALR, DTT oxidation, H2O2 HRP-luminol luminescence; inhibition, % (test concentration not listed); 3.8% of 290,000 active; AID 485317;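 active means mean replicate inhibition above about 79%, with every replicate also reaching it, limit read from the data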
Target sequence (P55789 whole entry, looked up): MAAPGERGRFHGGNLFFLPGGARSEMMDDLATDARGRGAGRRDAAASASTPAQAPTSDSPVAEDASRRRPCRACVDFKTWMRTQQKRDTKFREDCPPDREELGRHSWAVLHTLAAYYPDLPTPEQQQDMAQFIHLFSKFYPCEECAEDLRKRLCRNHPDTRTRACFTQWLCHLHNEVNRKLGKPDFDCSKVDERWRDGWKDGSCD
NTR1 agonist: NTR1 (human) agonism; NTR1-U2OS beta-arrestin-GFP spot imaging, agonist mode; activation, % at 20 µM; 0.17% of 330,000 active; AID 493036;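 active means activation at or above 40% of the spot to cytoplasm intensity ratio, with at least 20 cells analyzed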
Target sequence (P30989 whole entry, looked up): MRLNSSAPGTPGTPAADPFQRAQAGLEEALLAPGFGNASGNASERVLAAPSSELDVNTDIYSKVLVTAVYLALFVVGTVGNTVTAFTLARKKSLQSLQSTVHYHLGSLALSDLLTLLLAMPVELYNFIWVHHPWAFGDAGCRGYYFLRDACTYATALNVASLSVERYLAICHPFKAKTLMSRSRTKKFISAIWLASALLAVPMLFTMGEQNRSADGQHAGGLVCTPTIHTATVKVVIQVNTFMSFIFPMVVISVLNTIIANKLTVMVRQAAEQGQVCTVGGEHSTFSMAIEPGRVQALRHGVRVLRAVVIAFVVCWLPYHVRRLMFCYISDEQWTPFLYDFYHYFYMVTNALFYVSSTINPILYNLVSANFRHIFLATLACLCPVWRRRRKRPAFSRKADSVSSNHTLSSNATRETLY
Each line names hits and unclear results; the compound was inactive in the other large screens. Rows were chosen to be rich in hits. Some 3.9% of all compounds tested hit in one or more screens of this group.

O=C(CSCc1ccco1)c1cccs1	ALR H2O2 inh 99.0
COc1ccc(C(C)=O)cc1CSc1ncccn1	none
Cc1csc(Nc2ccccc2)n1	ALR H2O2 inh 98
COc1ccc(-n2cnnc2SCc2cnc(-c3ccccc3)s2)cc1	ALR H2O2 inh 99
CCCC(=O)Nc1ccc(NC(=O)CCc2ccccc2)cn1	none
CC(=O)Oc1ccc2occ(C(=O)c3cccs3)c2c1	none
Cc1oc(-c2ccccc2Cl)nc1CS(=O)(=O)CC(=O)NCCc1ccccc1	none
Nc1cc(S(=O)(=O)N2CCOCC2)ccc1N1CCCCC1	ALR H2O2 inh 98.1 (no result: SUMO HTRF inh)
CN1CCN(/N=C/c2ccc(N(c3ccccc3)c3ccccc3)cc2)CC1	ALR H2O2 inh 95.7
COc1ccccc1CCNC(C)CCc1ccc(O)cc1 (stereo not given)	none
O=C(O)c1ccccc1C(=O)Nc1ccc(Oc2ccccc2)cc1	ALR H2O2 inh 94
Cc1ccc(NC2CCCN(C(=O)CCC(=O)c3ccccc3)C2)cc1C (stereo not given)	none (no result: ALR H2O2 inh)
COc1ccccc1/C=N/NC(=O)CC(=O)NCc1cccnc1	none
CCOC(=O)c1c2c3c(cccc3n(C)c1=O)C(=O)c1ccccc1-2	H9c2 protect 75
COc1cc(/C=N/NC(=O)c2cc3ccccc3[nH]2)ccc1O	ALR H2O2 inh 100
O=C(c1cc(C2CC2)on1)N1CCN(c2ccccc2)CC1	ALR H2O2 inh 86
Cc1cc(-c2n[nH]c(=S)n2/N=C/c2cccc(O)c2)n[nH]1	ALR H2O2 inh 96.3
CCc1sc(C(=O)Nc2nccs2)cc1C	none
COc1cccc(C2CC(c3ccc(C)cc3)n3nc(N)nc3N2)c1 (stereo not given)	none
COc1ccc(-c2nc3ccccc3n2Cc2ccccc2)cc1	none (no result: ALR H2O2 inh)
Cc1ccc(NC2CCCN(C(=O)CN3C(=O)c4ccccc4C3=O)C2)cc1C (stereo not given)	ALR H2O2 inh 93
Cn1cnc([N+](=O)[O-])c1Sc1ccc(C(C)(C)C)cc1	none
CN(C)c1cccc(/C=C(\C#N)c2ccccc2)c1	ALR H2O2 inh 99.1
CN(C)c1cc(N/N=C\c2ccccc2)nc(N(C)C)n1	none (no result: SUMO HTRF inh)
COc1cc(OC)c(C2CC(=O)N3CN(c4ccccc4C)CSC3=C2C#N)cc1OC (stereo not given)	none (no result: H9c2 protect)
COc1ccc2nc(C)cc(SCC(=O)N/N=C/c3cccc4ccccc34)c2c1	none
CN1C(=O)/C(=C/c2ccc(C(=O)Nc3ccc(O)cc3C(=O)O)cc2)SC1=S	ALR H2O2 inh 97.4
CN(C)c1cccc(C(=O)NC2CCCCCC2)c1	ALR H2O2 inh 94.2
CC(=O)NS(=O)(=O)c1ccc(NC(=O)c2cc(-c3ccc(C)c(C)c3)nc3ccccc23)cc1	ALR H2O2 inh 97.4
Cc1ccc(C(=O)CCNc2ccc(Br)cc2)o1	none
Cc1ccc(-c2nc(CS(=O)CC(=O)NC3CCCCC3)c(C)o2)cc1 (stereo not given)	ALR H2O2 inh 98.8
CC(C)(C)Nc1c(-c2ccc(O)cc2)nc2ccc(Cl)cn12	none
Fc1cccc(-n2c(-c3cccs3)nc3nc4ccccc4nc32)c1	SUMO HTRF inh 55 (no result: H9c2 protect)
COc1ccc(CCN(C)C(=O)c2c(C)nn(CC(C)C)c2Cl)cc1OC	none
CCOc1cccc(CN2CCCC(C(=O)Nc3ccc(-c4ccn[nH]4)cc3)C2)c1O (stereo not given)	ALR H2O2 inh 80
O=C(COC(=O)CCc1ccc(S(=O)(=O)N2CCOCC2)cc1)Nc1ncc(C(F)(F)F)cc1Cl	none
Cc1c(O)cc2c(c1O)C(=O)CC(c1ccc(O)cc1)O2 (stereo not given)	none
O=C(O)CCN1C(=O)/C(=C/c2ccc(-c3nc4ccccc4s3)o2)SC1=S	none
Nc1ccccc1SCc1cn2ccccc2n1	none
O=C(CCCCC(=O)NN=Cc1ccccc1O)NN=Cc1ccccc1O	H9c2 protect 60 (no result: SUMO HTRF inh, ALR H2O2 inh, NTR1 agonist)
CC(/C=C1\SC(=S)N(NS(=O)(=O)c2ccccc2)C1=O)=C\c1ccccc1	ALR H2O2 inh 98
CCOC(=S)SCC(=O)Nc1nccs1	ALR H2O2 inh 88
COCCNC(=O)COC(=O)/C=C/c1cnc2ccccc2n1	none
Nc1cc(S(=O)(=O)Nc2ccccc2Cl)ccc1N1CCCC1	ALR H2O2 inh 98.5
CCC1CCCCN1CCCNC(=O)CS(=O)Cc1nc(-c2ccc(OC)c(OC)c2)oc1C (stereo not given)	ALR H2O2 inh 99.6
CCOC(=O)c1cnc(-c2ccccc2O)nc1Cl	none
Nc1ccc(NC(=O)c2ccco2)c(Cl)c1	ALR H2O2 inh 99
Cc1cccc(C(=O)NC(=S)NNC(=O)c2ccccc2Cl)c1	ALR H2O2 inh 98.4
Cc1ccc(-c2n[nH]c(=S)n2/N=C/c2ccc(C(=O)O)cc2)cc1	ALR H2O2 inh 89.9
O=C(CSC1=NS(=O)(=O)c2cc(F)ccc2N1)Nc1ccc(F)cc1	none (no result: SUMO HTRF inh, ALR H2O2 inh)
COc1cc(/C=N/NC(=O)C2CCN(CC(O)COCc3ccccc3)CC2)ccc1O (stereo not given)	ALR H2O2 inh 99.1
CCc1nc(Nc2ccc(N3CCN(C(C)=O)CC3)cc2)c2oc3ccccc3c2n1	ALR H2O2 inh 96
Nc1c(Cl)ncnc1NCCc1ccc(O)cc1	ALR H2O2 inh 90
CCCc1nnc(NC(=O)c2nc(S(=O)(=O)Cc3cccc(C)c3)ncc2Cl)s1	none (no result: SUMO HTRF inh)
COc1cc(Cl)nn(-c2ccccc2)c1=O	none
O=C(CCC(=O)Nc1ccc(Br)cc1)N/N=C/c1ccccc1O	none
N#CCCN(C(=O)COC(=O)CCc1nc2ccccc2c(=O)[nH]1)c1ccc(F)cc1	H9c2 protect 53.6 (no result: SUMO HTRF inh)
O=C(CSc1nc(CCC2CCCC2)nc2ccccc12)NCc1ccc2c(c1)OCO2	ALR H2O2 inh 100
COc1ccc(CNC(=S)Nc2ccc3nc(N4CCOCC4)cc(C)c3c2)cc1	ALR H2O2 inh 98.8
Cc1ccc2ncccc2c1N	none
O=C(CSc1nc2ccccc2[nH]1)Nc1ccc2[nH]c(=O)[nH]c2c1	ALR H2O2 inh 98 (no result: SUMO HTRF inh)
CCN(CC)S(=O)(=O)c1ccc(Cl)c(NC(=O)COc2ccccc2[N+](=O)[O-])c1	none
COc1ccc(NCc2ccc(OC)c(Cn3ccnc3)c2)c(OC)c1	ALR H2O2 inh 99
Cc1cccn2cc(-c3ccc(S(=O)(=O)N4CCOCC4)cc3)nc12	SUMO HTRF inh 55.6
COc1cc(C=NNc2ccc(S(=O)(=O)Nc3ccccc3C(=O)O)cc2[N+](=O)[O-])ccc1O	ALR H2O2 inh 99 (no result: SUMO HTRF inh)
CCOCCOC(=O)CCSc1n[nH]c(=O)[nH]c1=O	none
CCCCNCCOc1ccccc1-c1ccccc1	none
O=C(NCCO)/C(=C\c1cccc([N+](=O)[O-])c1)NC(=O)c1ccco1	none
CCOC(=O)N1CCN(C(=O)CS(=O)Cc2nc(-c3ccc(OC)c(OC)c3)oc2C)CC1 (stereo not given)	ALR H2O2 inh 99
Cc1ccc(C2=CSC3=NCCN23)c(C)c1	none
CC(=O)NS(=O)(=O)c1ccc(NC(=O)c2cc(-c3ccc(C)cc3)nc3ccccc23)cc1	ALR H2O2 inh 97.8
O=C(CN1CCN(c2ccc(F)cc2)CC1)N1CCOCC1	ALR H2O2 inh 88.3
CN(C)S(=O)(=O)c1ccc(Cl)c(NC(=O)CSc2nnnn2-c2ccc(O)cc2)c1	none (no result: ALR H2O2 inh, NTR1 agonist)
Cc1c(Cl)cnc(NC(=O)COC(=O)c2cccs2)c1Cl	none (no result: SUMO HTRF inh)
